# High-throughput results deposited in PubChem BioAssay by National Center for Advancing Translational Sciences (NCATS).
# RE007 growth inh = qHTS Assay for Inhibitors of the HIV-1 protein Vpr; Potency, µM (top dose mostly 92.2 µM), without a hit: top-dose activity change, negative = less growth, actives largely listed as inhibitors; AID 651644, 2012; actives 0.21% (n = 360,000); S. pombe RE007 Vpr strain, BacTiter-Glo ATP luminescence, 24 h; active means well fitted falling curve with a large enough effect; inconclusive means small, poorly fitted or top-dose-only effect; inactive means no such curve, though single readings can be large or run the other way; further: nearly all actives have a fitted effect of over 50% in size
#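 Fission yeast strain RE007, carrying one chromosomally integrated HIV-1 vpr copy, was seeded at OD 0.01 in PMG+AL medium with 23 nL pinned compound. After 24 h at 30 °C and 99% humidity, viability was read by BacTiter-Glo luminescence.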
# LmPK inh = qHTS Assay for Inhibitors of Leishmania Mexicana Pyruvate Kinase (LmPK) | purified LmPK, Kinase-Glo ATP luminescence, 1 h | Potency, µM (series often up to 57.5 µM), for the others: top-dose activity change, negative = inhibition, hits mostly inhibitors | actives 0.37% (n = 290,000) | AID 1721, 2009
#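 0.1 nM LmPK, 0.5 mM PEP, 0.1 mM ADP; 50 mM imidazole pH 7.2, 7 mM MgCl2, 50 mM KCl; 1 h RT. Kinase-Glo luminescence readout, normalized to no-enzyme (full inhibition) and uninhibited wells.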
# Tb PYK inh = qHTS of Trypanosoma Brucei Inhibitors; pyruvate kinase (Trypanosoma brucei), Q57TT1; TbPYK enzyme, Kinase-Glo Plus ATP luminescence, 45 min; Potency, µM (top dose mostly 76.8 µM), inactives show at the top dose activity, negative = inhibition, actives largely listed as inhibitors; actives 0.12% (n = 410,000); AID 624173, 2012; further: nearly all actives have a fitted effect of over 50% in size
#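 Enzyme and substrate buffer are dispensed first and compound is pin-transferred. ADP at 130 uM final then starts the reaction, which runs 45 min at room temperature. Detection reagent is added for 10 min before luminescence is imaged.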
# Giardia FBPA inh = qHTS Assay for Inhibitors of Fructose-1,6-bisphosphate Aldolase from Giardia Lamblia; A8B2U2; purified Giardia FBPA; Potency, µM (doses to about 59.6 µM), inactives show at the highest dose activity, negative = inhibition, hits mostly inhibitors; actives 0.71% (n = 290,000); AID 2451, 2010; further: nearly all actives have a fitted effect of over 55% in size
# Target sequence (A8B2U2 whole entry, looked up): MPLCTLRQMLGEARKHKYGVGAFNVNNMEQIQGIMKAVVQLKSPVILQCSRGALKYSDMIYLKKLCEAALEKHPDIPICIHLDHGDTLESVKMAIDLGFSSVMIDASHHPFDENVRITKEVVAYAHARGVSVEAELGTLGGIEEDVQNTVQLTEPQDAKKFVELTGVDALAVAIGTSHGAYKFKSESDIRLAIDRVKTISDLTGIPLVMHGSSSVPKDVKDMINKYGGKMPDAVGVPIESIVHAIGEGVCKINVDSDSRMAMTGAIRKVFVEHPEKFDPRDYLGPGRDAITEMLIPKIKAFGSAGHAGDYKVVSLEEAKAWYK
#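 Giardia FBPA (40 nM reagent) was preincubated 10 min at RT with compound (up to 57.5 uM final), then substrate plus GAPDH/TPI/NAD/arsenate coupling system with diaphorase/resazurin was added; resorufin fluorescence (525/598 nm) was read after 20 min.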
# An asterisk follows results filed as active; ? = inconclusive; nt = no result shown; [ ] = dose if it differs, or a comment. Only some compounds are listed: those with a hit (about 0.95% of all), similar ones and a draw of the others. Unless noted, the call rests on the fitted dose curve; in most records, active means well fitted curve in the direction sought with a large enough effect; inconclusive means small, poorly fitted or top-dose-only effect, or another doubt; inactive means no such curve, though single readings can be large; an effect the other way counts as inactive or inconclusive. On the % scale 0 is the no-effect control and ±100 the full control effect; potency means the concentration at half of the fitted maximal effect.
SMILES,RE007 growth inh,LmPK inh,Tb PYK inh,Giardia FBPA inh
O=c1oc2ccccc2cc1-c1nc(-c2cccs2)no1,nt,nt,-13%,nt
CS(=O)(=O)c1ccc2nc(NC(=O)c3cccs3)sc2c1,?,16µM*,-26%,5%
CCc1ccc(S(=O)(=O)c2nnn3c2nc(NCCC(C)C)c2cc(Cl)ccc23)cc1,nt,nt,-4%,nt
CCC(c1n[nH]c(=S)n1-c1ccccc1)N(C)C (stereo not given),10%,-22%,?,?
Oc1c(N=Nc2ccccn2)ccc2ccccc12,18µM*,13µM*,?,-15%
CC[C@H](C)NC(=O)CCCCCn1c(=S)[nH]c2c([nH]c3ccc(OC)cc32)c1=O,15%,3%,-20%,5%
O=C(NCC1CCCO1)c1csc(Nc2cccc3ccccc23)n1 (stereo not given),11%,14µM*,4%,16%
CC1=C/C(=N\OS(=O)(=O)c2ccccc2)C(C)=CC1=O,35µM*,-4%,4%,7.9µM*
CC(=O)/C=C/n1c(=S)oc2ccccc21,40µM*,-17%,-1%,4%
Cc1[nH]c2ccccc2c1CC#N,29%,-1%,-7%,-18%
Nc1nc(-c2ccc(Br)cc2)cs1,-18%,-3%,-7%,9%
CCCNS(=O)(=O)c1ccc2nc(NC(=O)c3ccc(F)cc3)sc2c1,nt,nt,1µM*,nt
O=c1c2ccccc2sn1-c1cccc(Cl)c1,10µM*,nt,7.1µM*,nt
Cc1ccc(C(=O)[C@H](C)CN2CCCCC2)cc1,nt,nt,0%,nt
COn1c2c(c3c4nonc4ccc31)CCCC2,-16%,6%,5%,?
CCOc1ccc2nc(/N=C/c3c(C)[nH]n(-c4ccc(C)cc4)c3=O)sc2c1,13µM*,14µM*,-33%,21%
CCSc1ccc(-c2ccc(C)cc2)nn1,7%,-6%,-4%,-14%
Cc1ccccc1OCC(=O)Nc1ccc2nc(SCC(=O)N(C)c3ccccc3)sc2c1,nt,nt,0%,nt
Cc1cc(=O)[nH]c2nnc(SCc3ccccc3F)n12,nt,nt,-9%,nt
COc1cccc2nc3cc(C)c(C)cc3nc12,2.8µM*,13µM*,?,?
CN(C)C(=O)CNC(=O)Cc1ccccc1,nt,nt,0%,nt
COc1ccc(-c2csc(Nc3ncccc3C)n2)cc1OC,1%,-4%,-5%,-11%
C=CCn1c(-c2csc3ccccc23)n[nH]c1=S,8%,11µM*,?,-8%
c1ccc(-c2ccc(-c3nccc4ccccc34)[nH]2)cc1,nt,25µM*,nt,-5%
CCOC(=O)Cc1ccc2sc(-c3ccccc3)nc2c1,?,16µM*,?,6%
SMILES,RE007 growth inh,LmPK inh,Tb PYK inh,Giardia FBPA inh
CO[C@H]1COC(=O)C/C=C\[C@H](C)COC(=O)[C@@H](C)NC(=O)C/C=C\[C@@H]1C,nt,nt,nt,-1%[12.9 µM]
S=c1[nH]nc(-c2cc(-c3ccco3)[nH]n2)n1-c1cccc2ccccc12,-5%,7.9µM*,?,-29%
Cc1ccc(-c2nnc3ccccc3c2C(=O)Nc2ccccc2F)cc1,nt,nt,-6%[15.4 µM],nt
c1ccc(C2=NNC(=NCc3ccc4c(c3)OCO4)SC2)cc1,6%,-1%,-9%,6%
Cc1ccc(-c2n[nH]c(=S)n2/N=C/c2ccc(C)o2)cc1,7%,-13%,2.5µM*,8%
Cc1cccc(-c2cc3c(nn2)-c2ccccc2C3=O)c1,?,7.1µM*,-20%,-27%
O=c1n(Cc2ccccc2Cl)c2ccccc2c2nc(-c3ccccc3)nn12,nt,nt,2%,nt
CC1C/C(=C/c2ccccn2)C(=O)/C(=C/c2ccccn2)C1 (stereo not given),63µM*,0%,3%,-19%
